In PubChem BioAssay AID540253 (National Center for Advancing Translational Sciences (NCATS), 2011):
The whole screen tested about 340,000 compounds, of which about 240 (0.071%) were called active. Another 5% or so got no clear call; they are omitted. Only a selection was taken, and actives are over-represented in it overall. Unmarked numbers belong to inactive results. The call rests on the fitted dose curve.

The molecules below were run against Snurportin-1 (Homo sapiens) + GTP-binding nuclear protein Ran (Homo sapiens) + Importin subunit beta-1 (Homo sapiens) (UniProt O95149+P62826+Q14974) (assay: qHTS Assay for Inhibitors of RanGTP induced Rango (Ran-regulated importin-beta cargo) - Importin beta complex dissociation). Conditions: Biochemical FRET Rango-importin beta; series mostly up to 46.1 µM; activity change, negative = inhibition: at the top concentration.
Text: NIH Molecular Libraries Probe Production Centers Network [MLPCN] NIH Chemical Genomics Center [NCGC] MLPCN Grant: R03 MH090808-01A1 Assay Submitter (PI): Petr Kalab NCGC Assay Overview: The small GTPase Ran regulates transport of macromolecules between the nucleus and the cytoplasm (nuclear transport) and has important functions in mitotic spindle assembly, nuclear envelope (NE) formation and nuclear pore complex (NPC) assembly. RanGTP gradient is thought to promote spindle assembly by providing a spatial clue to microtubule nucleation and Aurora A activation. Because the localized release and binding of importin alpha cargos relays this spatial clue to SAFs, inhibitors of the Rango - importin beta complex can then be used in further understanding their role in cell cycle specifically in mitosis progression. […] Activation of Aurora A has been linked to different types of cancer and a number of Aurora kinase inhibitors are being developed as potential canter therapeutics; therefore, identified inhibitors of this complex could be developed into potential anti-mitotic probes for cancer treatment. Purified recombinant proteins Rango - importin beta and RanGTP-RCC1 stock premixes were provided by the assay submitter. The assay used a fluorescence resonance energy transfer (FRET) Rango biosensor that contains the IBB of human snurportin 1 flanked by yellow fluorescent protein (EYFP) at the amino terminus and cerulean CFP10 at the carboxy terminus. […] RanGTP binding to the complex (in the presence of RCC1) releases the Rango from the complex. The flexibility of the IBB in the freed Rango allows the donor - acceptor fluorophores to interact, resulting in a high FRET signal. Inhibitors will therefore be identified based on the ability to interfere with the FRET signal increase. DMSO treated and no RanGTP-RCC1 (buffer only) wells were used as negative and positive controls respectively. FRET readings were obtained at two time points. FRET reading prior to importin beta addition (pre-read) were used flag potential compound interference; FRET reading after importin beta addition (post-read) were used to identify inhibitors.
NCGC Assay Protocol Summary: Two and a half uL/well of Rango- importin beta premix solution (0.1 uM Rango, 0.25 uM importin beta, 1x PBS, 1mM DTT, 0.02% Tween-20, 0.1% BSA final concentrations) was dispensed into 1536-well assay plates (Greiner, solid black medium-binding plates) with Aurora Discovery BioRAPTR Flying Reagent Dispenser (FRD; Beckton-Dickenson). Compound solution (23 nL) was transferred to the assay plate using Kalypsys pin tool equipped with a 1536-pin tool and incubated at room temperature for 5 min followed by a FRET pre-read using the PerkinElmer Envision plate reader. Two and a half uL/well of RanGTP-RCC1 premix solution (0.6 uM Ran, 2mM GTP, 0.2 uM RCC1, 1x PBS, 1mM DTT, 0.02% Tween-20, 0.1% BSA final concentrations) were then added and incubated at room temperature giving a final reaction volume of 5uL. After 45min FRET post-read was obtained via the Envision plate reader using the same optics and settings as the pre-read (CFP/YFP optimized dual optical module D450/D505; excitation mirror CFP 430/24 nm; and emission filters CFP 486/10 nm and YFP 530/10 nm).
Further: nearly all actives have a fitted effect of over 45% in size.
Potency means the concentration at half of the fitted maximal effect.
Wherever activity change, negative = inhibition is given: % of control where 0% means no effect.

Row | SMILES | activity change, negative = inhibition [%] | Potency
1 | CC(=O)Oc1ccc2c(C)c(CC(C)O)c(=O)oc2c1 (stereo not given) | – | 9.2 µM [inconclusive] (active)
2 | C(#CCN1CCOCC1)CCCN1CCOCC1 | -7.44 | –
3 | Cn1c(NC(=O)c2ccccc2)nc2ccccc21 | 0.409 | –
4 | O=C(/C=C/Nc1ccc(S(=O)(=O)Nc2cnc3ccccc3n2)cc1)c1cccnc1 | – | 3.26 µM [inconclusive] (active)
5 | Cc1ccccc1N1CCN(C(=O)c2cccnc2)CC1 | -6.59 | –
6 | O=C1C(Cl)=C(Oc2ccccc2)C(=O)c2ccccc21 | -0.449 | –
7 | C#CCOCCOCCOCCNc1nc(N2CCOCC2)nc(N2CCN(C(=O)[C@H](Cc3ccc(O)cc3)n3cc(CCO)nn3)CC2)n1 | 12.8 | –
8 | CCOc1cc(C(=O)Nc2ccc(S(=O)(=O)Nc3cnc4ccccc4n3)cc2)cc(OCC)c1OCC | 32.9 | –
9 | Cn1c(-c2ccc(C(=O)c3ccccc3)s2)nc2ccccc21 | – | 8.2 µM [inconclusive] (active)
10 | CCN1CCC(O)(/C=C/c2ccc(C)cc2)C(C(=O)/C=C/c2ccc(C)cc2)C1 (stereo not given) | -9.76 | –
11 | CCNC(=S)NCC | 5.2 | –
12 | COc1cccc(/C=N/Nc2ccc(S(=O)(=O)Nc3ccccc3C(=O)O)cc2[N+](=O)[O-])c1O | 27.9 | –
13 | CCOC(=O)C1CCCN(C(=O)Cn2ncc3c(=O)oc4ccc(C)cc4c32)C1 (stereo not given) | -6.21 | –
14 | CC1=CC(=NNS(=O)(=O)c2ccc([N+](=O)[O-])cc2)CC(C)(C)C1 | -0.346 | –
15 | COCCNc1ncnc2c1nc1n2CCCC1 | 11.7 | –
16 | CCc1c(Nc2ccccc2Cl)nc(N)[nH]c1=O | 4.91 | –
17 | O=C(Nc1c(Br)cc2c(c1Br)Cc1ccccc1-2)C(F)(F)F | -9.71 | –
18 | CCOC(=O)C1=NN(c2ccc(Cl)cc2)/C(=C/C2=NCCc3cc(OC)c(OC)cc32)S1 | 0.611 | –
19 | CN1C(c2ccc(F)cc2)=CS/C1=C(/C#N)c1nnc2n1-c1ccccc1SC2 | 0.615 | –
20 | CC(=NNC(=O)c1ccncc1)c1ccc(Cl)c(Cl)c1 | -0.0471 | –
21 | C/C(=N\Nc1ccc(Cl)nn1)c1ccccc1O | -0.572 | –
22 | Nc1ccc2[nH]c(=S)sc2c1 | 6.09 | –
23 | Cc1c(CCC(=O)O)c(=O)oc2cc(OCc3ccc(Br)cc3)ccc12 | 18.2 | –
24 | COC1=CC(=O)OC(c2ccc(OC)cc2)C1 (stereo not given) | -26.4 | –
25 | COc1cc2c(cc1OC)C(c1cccc([N+](=O)[O-])c1)=NCC2 | 4.37 | –
26 | COC(=O)c1ccc(CNC(=O)Cn2cc(C)c(=O)[nH]c2=O)cc1 | -5.5 | –
27 | O=C(O)c1ccc([N+](=O)[O-])cc1Sc1ccsc1 | 0.213 | –
28 | O=C(CCC(=O)N1CCN(S(=O)(=O)c2ccc(Cl)cc2)CC1)NCc1cccc(C(F)(F)F)c1 | -1.43 | –

Row | SMILES | activity change, negative = inhibition [%] | Potency
29 | COc1ccc(C(CNC(=O)c2cccc(S(=O)(=O)Nc3ccc(Br)cc3)c2)N(C)C)cc1 (stereo not given) | -6.82 | –
30 | COCCNc1nc2nonc2nc1N(C)Cc1ccc(C)cc1 | -7.61 | –
31 | CC1(C)C(=O)CCC2(C)C1=CCC1C2C(=O)CC2(C)C1CCC2(O)C(=O)CO (stereo not given) | 24.8 | –
32 | COc1ccc(C2NCCCC2c2ccccc2)cc1 (stereo not given) | 0.162 | –
33 | O=C(NN=Cc1ccc([N+](=O)[O-])cc1)C1CC1 | 0.979 | –
34 | CCOc1ccc(/C=C(/C#N)c2nnc(N3CCOCC3)n2-c2ccccc2)cc1OC | -6.71 | –
35 | Cc1cccc(C2c3c(n(C)c(=O)n(C)c3=O)N=C3c4ccccc4C(=O)C32)c1 (stereo not given) | 15.3 | –
36 | Cn1c(CNC(=O)C(C)(C)C)nc2ccccc21 | 0.931 | –
37 | O=c1nc(NO)ccn1C1CCCO1 (stereo not given) | 0.851 | –
38 | O=[N+]([O-])c1cc2ccccc2nc1-c1ccccc1 | 6.66 | –
39 | C=CCN1C=C(C(=O)c2ccccc2)C(=O)CC1 | 1.6 | –
40 | CN(C)c1ccc(CSc2ccccc2)cc1 | -10.4 | –
41 | CC(C=Cc1ccccc1)=NNS(=O)(=O)c1ccc([N+](=O)[O-])cc1 | -2.55 | –
42 | Cc1nc2ccccc2nc(=O)c1NNc1ccc([N+](=O)[O-])cc1 | – | 14.6 µM [inconclusive] (active)
43 | c1ccc2c(c1)OC1OC2Oc2ccccc21 | 1.32 | –
44 | COCCN(C(=O)C(C)N1C(=O)c2ccccc2C1=O)c1c(N)n(CC(C)C)c(=O)[nH]c1=O (stereo not given) | -2.86 | –
45 | O=C(O)C1C2C=CC(O2)C1C(=O)Nc1ccccn1 (stereo not given) | 1.27 | –
46 | O=C(CN1C(=O)/C(=C\c2ccc(C(F)(F)F)cc2)Sc2ccccc21)NCc1ccco1 | – | 11.6 µM [inconclusive] (active)
47 | C[C@]12CCC(=O)C=C1C=CC1C2CC[C@@]2(C)C1CC[C@@]21CCC(=O)O1 (stereo not given in full) | 1.93 | –
48 | CCC1(C)COC(c2ccc(OC)c(OC)c2)OC1 (stereo not given) | 1.83 | –
49 | NC(=O)C1CCN(C(=O)c2cc(S(=O)(=O)N3CCN(c4ccccc4)CC3)ccc2Cl)CC1 | 25.5 | –
50 | CN(O)C(=S)c1ccccc1 | 16.2 | –
51 | Cc1nn(-c2ccc(F)cc2)c(Cl)c1/C=C(/CCC(=O)O)c1nc2ccccc2s1 | -9.2 | –
52 | O=[N+]([O-])c1ccc(NS(=O)(=O)c2ccccc2)c(Cl)c1 | -8.5 | –
53 | Cc1[nH]c(N)nc(=S)c1CCCNc1ccccc1 | 8.31 | –
54 | O=C1c2ccccc2C(=O)C1C(=O)C1CC1 | 0.674 | –
55 | COc1ccc(-c2nnc(-c3ccc4ccccc4c3)o2)cc1 | -10.4 | –
